# Measurements taken from ChEMBL document CHEMBL1961873, “Compounds: GSK PKIS; Assays: Nanosyn kinase panel” (2012).
# Several values for one entry are separate records, joined by “and”; a condition that tells them apart may be missing. Identical values can stand only once.
# Tests used:
# [1] = molecular target: Mitogen-activated protein kinase kinase kinase kinase 4 (Homo sapiens) (UniProt O95819); conditions: at 1 µM;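 further: reported figure is an averaged inhibition value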
# [2] = molecular target: Dual specificity mitogen-activated protein kinase kinase 1 (Homo sapiens) (UniProt Q02750); conditions: at 0.1 µM
# [3] = molecular target: Dual specificity mitogen-activated protein kinase kinase 1 (Homo sapiens) (UniProt Q02750); conditions: at 1 µM
# [4] = molecular target: Misshapen-like kinase 1 (Homo sapiens) (UniProt Q8N4C8); conditions: at 0.1 µM
# [5] = molecular target: Misshapen-like kinase 1 (Homo sapiens) (UniProt Q8N4C8); conditions: at 1 µM
# [6] = molecular target: T1, Serine/threonine-protein kinase 4 (Homo sapiens) (UniProt Q13043); conditions: at 0.1 µM
# T1 sequence (whole entry): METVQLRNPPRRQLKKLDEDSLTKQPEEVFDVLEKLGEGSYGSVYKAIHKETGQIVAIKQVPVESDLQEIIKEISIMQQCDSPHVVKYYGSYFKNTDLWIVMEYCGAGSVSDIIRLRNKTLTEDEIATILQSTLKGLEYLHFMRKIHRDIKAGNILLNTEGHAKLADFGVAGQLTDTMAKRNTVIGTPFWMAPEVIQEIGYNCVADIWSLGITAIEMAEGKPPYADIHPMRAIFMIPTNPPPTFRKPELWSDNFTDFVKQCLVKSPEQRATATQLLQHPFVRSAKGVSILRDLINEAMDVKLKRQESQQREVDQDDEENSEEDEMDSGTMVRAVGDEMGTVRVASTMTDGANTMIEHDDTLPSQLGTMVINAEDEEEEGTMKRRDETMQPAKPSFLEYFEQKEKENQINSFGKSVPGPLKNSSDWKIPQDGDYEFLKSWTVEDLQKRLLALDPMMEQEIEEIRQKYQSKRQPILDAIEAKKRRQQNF
# [7] = molecular target: T1, Serine/threonine-protein kinase 4 (Homo sapiens); conditions: at 1 µM
# [8] = molecular target: T2, Serine/threonine-protein kinase 3 (Homo sapiens) (UniProt Q13188); conditions: at 0.1 µM
# T2 sequence (whole entry): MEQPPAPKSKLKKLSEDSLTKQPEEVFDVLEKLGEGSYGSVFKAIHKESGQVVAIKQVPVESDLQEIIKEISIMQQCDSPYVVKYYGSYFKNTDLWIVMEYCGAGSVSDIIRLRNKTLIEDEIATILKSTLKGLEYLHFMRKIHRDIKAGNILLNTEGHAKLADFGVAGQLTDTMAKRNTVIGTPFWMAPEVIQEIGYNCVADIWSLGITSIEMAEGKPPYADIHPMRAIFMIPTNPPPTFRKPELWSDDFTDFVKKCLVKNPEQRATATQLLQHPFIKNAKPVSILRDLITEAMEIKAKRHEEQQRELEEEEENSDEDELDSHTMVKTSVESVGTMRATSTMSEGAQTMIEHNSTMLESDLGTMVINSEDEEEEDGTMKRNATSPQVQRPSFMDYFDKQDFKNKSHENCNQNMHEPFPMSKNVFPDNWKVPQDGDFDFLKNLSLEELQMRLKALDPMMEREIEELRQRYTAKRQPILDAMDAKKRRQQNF
# [9] = molecular target: T2, Serine/threonine-protein kinase 3 (Homo sapiens); conditions: at 1 µM
# [10] = molecular target: Serine/threonine-protein kinase 26 (Homo sapiens) (UniProt Q9P289); conditions: at 0.1 µM
# [11] = molecular target: Serine/threonine-protein kinase 26 (Homo sapiens) (UniProt Q9P289); conditions: at 1 µM
# [12] = molecular target: Serine/threonine-protein kinase PAK 1 (Homo sapiens) (UniProt Q13153); conditions: at 0.1 µM
# [13] = molecular target: Serine/threonine-protein kinase PAK 1 (Homo sapiens) (UniProt Q13153); conditions: at 1 µM
# [14] = molecular target: Serine/threonine-protein kinase PAK 2 (Homo sapiens) (UniProt Q13177); conditions: at 0.1 µM
# [15] = molecular target: Serine/threonine-protein kinase PAK 2 (Homo sapiens) (UniProt Q13177); conditions: at 1 µM
# [16] = molecular target: Serine/threonine-protein kinase PAK 3 (Homo sapiens) (UniProt O75914); conditions: at 0.1 µM
# [17] = molecular target: Serine/threonine-protein kinase PAK 3 (Homo sapiens) (UniProt O75914); conditions: at 1 µM
# [18] = molecular target: Serine/threonine-protein kinase PAK 5 (Homo sapiens) (UniProt Q9P286); conditions: at 0.1 µM
# [19] = molecular target: Serine/threonine-protein kinase PAK 5 (Homo sapiens) (UniProt Q9P286); conditions: at 1 µM
# [20] = molecular target: Serine/threonine-protein kinase PAK 6 (Homo sapiens) (UniProt Q9NQU5); conditions: at 0.1 µM;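 further: mean PAK6 inhibition reported from the GSK PKIS screen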
# Sequence of Serine/threonine-protein kinase PAK 6 (Homo sapiens) (Q9NQU5 whole entry, looked up): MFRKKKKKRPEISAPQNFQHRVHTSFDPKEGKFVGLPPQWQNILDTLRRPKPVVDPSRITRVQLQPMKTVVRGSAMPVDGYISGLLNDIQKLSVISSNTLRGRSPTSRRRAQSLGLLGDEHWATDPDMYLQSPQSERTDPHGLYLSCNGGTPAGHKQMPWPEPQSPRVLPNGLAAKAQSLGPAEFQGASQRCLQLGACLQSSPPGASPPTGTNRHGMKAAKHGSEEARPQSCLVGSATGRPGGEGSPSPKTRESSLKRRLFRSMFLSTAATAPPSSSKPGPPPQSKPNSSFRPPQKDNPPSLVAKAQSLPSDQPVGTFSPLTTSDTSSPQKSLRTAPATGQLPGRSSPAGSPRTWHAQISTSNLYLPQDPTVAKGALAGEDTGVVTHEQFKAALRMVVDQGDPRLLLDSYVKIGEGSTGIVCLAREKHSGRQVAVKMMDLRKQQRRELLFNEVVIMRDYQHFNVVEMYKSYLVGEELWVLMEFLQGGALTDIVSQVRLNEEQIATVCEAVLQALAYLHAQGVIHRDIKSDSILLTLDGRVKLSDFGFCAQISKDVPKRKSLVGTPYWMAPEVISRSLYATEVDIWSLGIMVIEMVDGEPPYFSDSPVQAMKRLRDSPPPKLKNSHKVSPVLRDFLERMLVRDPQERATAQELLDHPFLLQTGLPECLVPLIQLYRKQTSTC
# Sequence of Serine/threonine-protein kinase PAK 2 (Homo sapiens) (Q13177 whole entry): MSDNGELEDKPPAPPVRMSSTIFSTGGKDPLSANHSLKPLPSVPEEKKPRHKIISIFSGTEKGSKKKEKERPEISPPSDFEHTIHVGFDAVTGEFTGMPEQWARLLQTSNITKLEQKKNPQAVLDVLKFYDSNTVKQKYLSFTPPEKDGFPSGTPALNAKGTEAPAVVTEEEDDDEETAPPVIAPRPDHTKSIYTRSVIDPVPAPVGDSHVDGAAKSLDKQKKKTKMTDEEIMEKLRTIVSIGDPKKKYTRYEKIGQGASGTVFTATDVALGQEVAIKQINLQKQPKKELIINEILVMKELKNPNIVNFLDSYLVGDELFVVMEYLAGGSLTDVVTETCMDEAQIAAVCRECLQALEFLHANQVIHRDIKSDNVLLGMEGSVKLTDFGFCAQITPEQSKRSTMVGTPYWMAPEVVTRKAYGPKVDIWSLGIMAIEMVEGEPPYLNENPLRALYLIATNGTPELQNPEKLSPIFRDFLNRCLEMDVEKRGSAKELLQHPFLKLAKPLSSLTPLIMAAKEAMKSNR
# Sequence of Serine/threonine-protein kinase PAK 5 (Homo sapiens) (Q9P286 whole entry, looked up): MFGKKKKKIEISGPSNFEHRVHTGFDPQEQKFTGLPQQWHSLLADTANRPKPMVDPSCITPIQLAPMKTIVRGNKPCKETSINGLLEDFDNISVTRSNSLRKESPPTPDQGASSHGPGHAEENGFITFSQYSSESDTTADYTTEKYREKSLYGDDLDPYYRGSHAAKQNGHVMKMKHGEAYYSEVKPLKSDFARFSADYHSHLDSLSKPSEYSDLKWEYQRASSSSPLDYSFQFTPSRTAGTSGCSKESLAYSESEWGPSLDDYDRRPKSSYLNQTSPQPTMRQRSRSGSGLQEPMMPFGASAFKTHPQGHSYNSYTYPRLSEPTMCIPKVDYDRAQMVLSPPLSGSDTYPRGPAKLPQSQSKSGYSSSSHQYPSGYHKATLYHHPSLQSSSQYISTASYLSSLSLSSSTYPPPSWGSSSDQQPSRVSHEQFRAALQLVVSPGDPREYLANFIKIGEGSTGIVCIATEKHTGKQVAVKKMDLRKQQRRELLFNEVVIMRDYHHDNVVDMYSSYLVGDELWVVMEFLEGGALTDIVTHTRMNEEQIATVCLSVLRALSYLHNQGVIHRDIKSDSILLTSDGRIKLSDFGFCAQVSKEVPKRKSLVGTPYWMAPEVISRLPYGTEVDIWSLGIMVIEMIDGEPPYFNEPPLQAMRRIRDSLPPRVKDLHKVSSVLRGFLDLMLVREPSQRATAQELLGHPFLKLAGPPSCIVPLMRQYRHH
# Sequence of Serine/threonine-protein kinase PAK 3 (Homo sapiens) (O75914 whole entry, looked up): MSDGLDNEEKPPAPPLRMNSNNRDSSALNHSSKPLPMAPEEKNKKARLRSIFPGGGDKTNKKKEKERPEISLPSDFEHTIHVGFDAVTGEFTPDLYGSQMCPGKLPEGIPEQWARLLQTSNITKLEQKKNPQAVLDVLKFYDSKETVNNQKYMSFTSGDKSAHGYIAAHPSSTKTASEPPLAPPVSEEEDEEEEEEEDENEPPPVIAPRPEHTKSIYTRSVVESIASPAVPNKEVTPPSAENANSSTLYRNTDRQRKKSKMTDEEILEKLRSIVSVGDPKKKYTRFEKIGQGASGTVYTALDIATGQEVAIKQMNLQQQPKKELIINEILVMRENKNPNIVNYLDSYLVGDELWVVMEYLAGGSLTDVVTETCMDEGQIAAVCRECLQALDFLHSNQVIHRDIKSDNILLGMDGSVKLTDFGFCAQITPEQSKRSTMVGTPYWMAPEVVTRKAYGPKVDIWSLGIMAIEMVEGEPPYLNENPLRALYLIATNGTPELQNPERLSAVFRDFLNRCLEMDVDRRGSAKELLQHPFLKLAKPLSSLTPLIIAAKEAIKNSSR
# Sequence of Dual specificity mitogen-activated protein kinase kinase 1 (Homo sapiens) (Q02750 whole entry): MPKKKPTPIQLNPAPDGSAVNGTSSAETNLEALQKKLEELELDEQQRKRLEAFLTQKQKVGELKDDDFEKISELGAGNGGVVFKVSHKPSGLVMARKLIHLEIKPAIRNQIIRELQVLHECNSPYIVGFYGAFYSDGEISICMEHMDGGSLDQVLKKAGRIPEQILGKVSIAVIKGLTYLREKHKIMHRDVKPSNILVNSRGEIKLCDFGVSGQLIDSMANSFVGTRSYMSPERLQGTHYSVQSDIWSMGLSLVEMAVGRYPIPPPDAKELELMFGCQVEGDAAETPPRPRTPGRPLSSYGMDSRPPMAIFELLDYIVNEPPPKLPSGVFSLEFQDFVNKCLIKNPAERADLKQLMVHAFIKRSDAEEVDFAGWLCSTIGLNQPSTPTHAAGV
# Sequence of Mitogen-activated protein kinase kinase kinase kinase 4 (Homo sapiens) (O95819 2-1239 limits assumed): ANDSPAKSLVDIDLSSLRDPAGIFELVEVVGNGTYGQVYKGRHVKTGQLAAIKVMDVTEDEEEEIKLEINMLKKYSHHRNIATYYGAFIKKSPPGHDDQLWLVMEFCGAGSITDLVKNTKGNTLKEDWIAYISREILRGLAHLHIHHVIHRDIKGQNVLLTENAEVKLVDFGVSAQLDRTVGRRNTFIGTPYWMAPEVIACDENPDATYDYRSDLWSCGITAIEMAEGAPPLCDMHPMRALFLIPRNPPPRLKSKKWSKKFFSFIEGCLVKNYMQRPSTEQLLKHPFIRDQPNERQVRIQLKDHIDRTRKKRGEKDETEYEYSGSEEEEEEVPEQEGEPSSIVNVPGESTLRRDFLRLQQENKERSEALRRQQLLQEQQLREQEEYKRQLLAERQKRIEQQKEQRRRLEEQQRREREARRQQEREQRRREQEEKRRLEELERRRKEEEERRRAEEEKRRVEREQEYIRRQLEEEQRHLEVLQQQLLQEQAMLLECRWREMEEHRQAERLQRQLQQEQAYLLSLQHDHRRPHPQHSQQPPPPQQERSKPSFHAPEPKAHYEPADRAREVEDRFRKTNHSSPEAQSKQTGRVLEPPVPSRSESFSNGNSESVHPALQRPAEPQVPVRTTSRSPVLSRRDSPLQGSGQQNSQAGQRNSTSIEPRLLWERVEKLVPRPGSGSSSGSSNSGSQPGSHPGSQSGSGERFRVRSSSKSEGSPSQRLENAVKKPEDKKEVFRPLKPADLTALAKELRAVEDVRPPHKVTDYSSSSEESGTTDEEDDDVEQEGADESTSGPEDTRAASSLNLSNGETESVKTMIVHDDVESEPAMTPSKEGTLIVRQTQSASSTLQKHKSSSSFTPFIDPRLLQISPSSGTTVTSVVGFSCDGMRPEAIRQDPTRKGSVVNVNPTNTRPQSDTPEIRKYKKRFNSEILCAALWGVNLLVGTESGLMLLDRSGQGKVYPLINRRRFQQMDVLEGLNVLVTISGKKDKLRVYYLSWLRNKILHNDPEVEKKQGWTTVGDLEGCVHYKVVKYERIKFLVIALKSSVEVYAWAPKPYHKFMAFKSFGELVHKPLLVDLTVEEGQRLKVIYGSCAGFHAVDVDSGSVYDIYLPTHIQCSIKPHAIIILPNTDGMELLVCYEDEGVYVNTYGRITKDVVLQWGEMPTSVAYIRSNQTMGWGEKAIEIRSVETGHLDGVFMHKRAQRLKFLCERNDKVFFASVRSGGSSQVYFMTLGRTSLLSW
# Sequence of Serine/threonine-protein kinase PAK 1 (Homo sapiens) (Q13153 whole entry): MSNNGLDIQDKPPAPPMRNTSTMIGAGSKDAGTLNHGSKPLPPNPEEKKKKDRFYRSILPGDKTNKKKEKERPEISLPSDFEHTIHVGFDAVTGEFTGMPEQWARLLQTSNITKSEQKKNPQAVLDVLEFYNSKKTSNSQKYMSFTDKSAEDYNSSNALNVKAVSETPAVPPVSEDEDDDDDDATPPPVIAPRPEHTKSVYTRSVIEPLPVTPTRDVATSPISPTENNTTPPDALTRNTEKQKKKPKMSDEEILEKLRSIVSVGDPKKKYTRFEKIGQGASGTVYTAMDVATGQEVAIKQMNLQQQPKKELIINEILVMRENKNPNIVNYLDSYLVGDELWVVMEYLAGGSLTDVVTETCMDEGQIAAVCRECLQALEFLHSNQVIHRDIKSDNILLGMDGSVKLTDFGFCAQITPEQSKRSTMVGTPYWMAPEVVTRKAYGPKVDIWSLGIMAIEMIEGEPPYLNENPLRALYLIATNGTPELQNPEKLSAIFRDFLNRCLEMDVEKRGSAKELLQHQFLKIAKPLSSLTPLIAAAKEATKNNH
Compound,inhibition [1],inhibition [2],inhibition [3],inhibition [4],inhibition [5],inhibition [6],inhibition [7],inhibition [8],inhibition [9],inhibition [10],inhibition [11],inhibition [12],inhibition [13],inhibition [14],inhibition [15],inhibition [16],inhibition [17],inhibition [18],inhibition [19],inhibition [20] [%]
O=C(O[C@H]1CN[C@H](C#Cc2cc3ncnc(Nc4ccc5c(ccn5Cc5cc(F)ccc5F)c4)c3s2)C1)N1CCOCC1,5.63%,5.1%,5.26%,5.96%,5.37%,2.68%,4.43%,2.54%,1.92%,-1.74%,0.81%,9.36%,8.97%,2.13%,2.48%,5.02%,5.53%,-0.09%,-5.06%,-1.93
N#Cc1ccc2c(-c3ccnc(NC4CC4)n3)c(-c3ccc(F)cc3)nn2c1,46%,0.85%,3.35%,6%,30.2%,0.26%,1.31%,1.49%,1.55%,-1.26%,-1.31%,-1.35%,7.43%,0.74%,0.16%,1.37%,2.53%,1.73%,3.22%,-5.39
CNC(=O)c1cncc(/C=C/c2ccccc2C)c1,19.7%,6.36%,5.22%,8.44%,15.5%,9.28%,17.2%,9.07%,15.2%,1.02%,2.47%,4.67%,7.54%,2.06%,2.02%,4.95%,5.93%,15.4%,4.8%,-2.91
COc1ccc(Nc2ncc(-c3ccccc3)o2)cc1OC,48.3%,0.51%,2.06%,7.04%,35.5%,0.86%,4.87%,-0.13%,2.73%,-0.79%,-5.3%,0.24%,1.35%,0.18%,0.91%,-0.05%,0.75%,-8.21%,-5.61%,8.32
Nc1ncnc2occ(-c3ccc(NC(=O)Nc4cc(C(F)(F)F)ccc4F)cc3)c12,22.3% and 6.15%,1.15% and -1.72%,2.3% and 0.44%,6.26% and -2.13%,19.9% and 2.27%,4.27% and -2.54%,8.75% and 0.44%,4.42% and -3.89%,6.36% and -2.2%,0.12% and -0.14%,1.08% and -2.02%,3.44% and -1.9%,4.36% and -1.17%,0.88% and -1%,1.23% and -1.68%,2.44% and -2.03%,1.87% and -1.59%,-0.44% and -3.26%,-2.53% and -0.87%,1.24
Cc1ccc(-c2cc3c(NC(=O)C4CC4)ncnc3o2)cc1,8.27%,3.02%,3.21%,6.35%,8.16%,6.14%,7.49%,5.64%,4.87%,-2.57%,-2.53%,3.85%,5.51%,1.95%,1.97%,3.79%,4.95%,4.59%,-3.05%,4.74
CCS(=O)(=O)c1ccc(OC)c(Nc2ncc(-c3cccc(F)c3)o2)c1,19.2%,4.98%,5%,8.05%,16.1%,3.31%,8.63%,5.69%,8.4%,-0.55%,-0.44%,9.43%,11.2%,1.97%,2.27%,6%,9.2%,7.29%,9.85%,-7.56
